Screening results deposited in PubChem BioAssay by Paczesny and Yang Labs, IUPUI and University of Michigan.
ST2 IL33 inh = blocks human ST2 binding to IL-33; Q01638; AlphaLISA ST2-Fc/biotin-IL-33 interaction, 1 h; inhibition, % for hits at 17 µM; 2.3% of 78,000 active; in the data active = inhibition above about 30%
Target sequence (Q01638 whole entry, looked up): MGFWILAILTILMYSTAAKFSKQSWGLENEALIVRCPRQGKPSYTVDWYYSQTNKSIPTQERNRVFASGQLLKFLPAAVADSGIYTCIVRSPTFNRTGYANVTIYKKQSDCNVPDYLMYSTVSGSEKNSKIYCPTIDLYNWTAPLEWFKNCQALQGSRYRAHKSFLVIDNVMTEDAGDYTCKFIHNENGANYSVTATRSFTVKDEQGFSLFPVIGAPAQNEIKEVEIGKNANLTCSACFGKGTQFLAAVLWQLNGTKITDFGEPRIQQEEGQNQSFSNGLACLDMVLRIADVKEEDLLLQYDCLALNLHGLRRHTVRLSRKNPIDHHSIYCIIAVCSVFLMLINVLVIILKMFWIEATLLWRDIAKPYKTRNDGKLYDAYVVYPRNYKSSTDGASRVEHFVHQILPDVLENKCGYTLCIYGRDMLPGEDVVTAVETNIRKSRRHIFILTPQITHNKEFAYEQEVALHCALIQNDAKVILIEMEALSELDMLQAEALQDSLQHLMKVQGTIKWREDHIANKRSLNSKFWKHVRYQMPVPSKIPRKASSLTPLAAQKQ
* hit, by the source's call; i = inactive; ! = not active in a repeat. The entries come from a sample that favours hits as a whole.

SMILES | ST2 IL33 inh
COc1ccc(Nc2c(-c3ccccn3)nc3ccc(Br)cn23)cc1 | i
Cc1occc1C(=O)Nc1ccc(I)cc1 | i
COc1ccc(OCC(O)CN2CCN(c3ccccc3F)CC2)c(C(C)(C)C)c1 (stereo not drawn) | i
COc1ccc(OC)c(NC(=O)c2cnn3ccccc23)c1 | i
COc1ccc(C(=O)N2CCN(c3ccc([N+](=O)[O-])cc3)CC2)cc1OC | i
CC(C)CNC(=O)c1cc(-c2ccc(Cl)c(Cl)c2)on1 | i
CC(=O)CSc1nnc(-c2ccc(Br)cc2)o1 | i
Cc1cc(C)c(S(=O)(=O)N=C2C=CC(=O)c3ccccc32)cc1C | 47.0%*
COc1cc(NC(=O)C(C)(C)Oc2ccc(Cl)cc2)c(OC)cc1Cl | i
COc1ccc(/C=c2\sc3nc4ccccc4n3c2=O)cc1O | 50.0%*
CC(=O)NC(=O)c1cc2ccccc2oc1=Nc1ccc(F)cc1 | i
CCN1C(=O)N(CCc2ccccc2)C2(CCN(Cc3cccc(OC)c3OC)CC2)C1=O | i
CC1=NN(c2ccc(Cl)c(Cl)c2)C(=O)/C1=C/c1ccccc1 | i
CCCNC(=O)Cn1c(=O)n(CC2CCC(C(=O)NCCC)CC2)c(=O)c2sccc21 (stereo not drawn) | i
COc1ccc(/C=C(/NC(=O)c2cccs2)C(=O)NC(C)(C)C)cc1OC | i
Cc1nn(Cc2c(Cl)cccc2Cl)c(C)c1NC(=O)c1cc(C(C)C)on1 | i
CCC(Sc1nc2c(cc1C#N)CCCCC2)C(=O)Nc1cc(C)on1 (stereo not drawn) | 30.0%*
CCOC(=O)c1sc2cccc(F)c2c1N | i
CC1CCc2oc3cc([N+](=O)[O-])cc([N+](=O)[O-])c3c2C1 (stereo not drawn) | 59.0%*
Cc1ccc(CN2CC[C@H](c3nnc(-c4cccnc4)o3)C2)cc1 | i
Nc1ccc2nc3c(=O)[nH]c(=O)[nH]c3nc2c1 | 53.0%*
COc1ccc(NC(=O)c2ccc(Cl)cc2)cc1 | i
Cc1ccc(S(=O)(=O)N2CC(C)OC(C)C2)cc1 (stereo not drawn) | i
Cn1c(SCC(=O)c2ccc(Cl)cc2)nc2c([nH]c3ccccc32)c1=O | i
CCn1cc(C(=O)N2CCCCCC2)c(=O)c2cc(S(=O)(=O)N3CCCCC3)ccc21 | i
SMILES | ST2 IL33 inh
Cc1cccc(-n2ncc3c(Nc4ccc(F)cc4)ncnc32)c1 | i
Cc1[nH]nc(-c2ccc(O)c(O)c2O)c1Oc1ccccc1 | 42.0%*
CC1=C(C(=O)Nc2ccccn2)C(c2ccc(N(C)C)cc2)n2ncnc2N1 (stereo not drawn) | i
COc1cc(-c2ncnn2-c2cccc(Cl)c2C)cc(OC)c1OC | 33.0%*
Nc1ccc(-c2nc3ccccc3[nH]2)cc1 | i
COc1ccccc1/C=C(\C#N)c1nc(-c2cccc([N+](=O)[O-])c2)cs1 | i
COc1ccc2oc(=Nc3ccc(C(F)(F)F)cc3)c(C(=O)NC(C)=O)cc2c1 | i
Cc1cnccc1N1CCCN(Cc2cc(C#CCO)cs2)CC1 | i
COc1ccc(Nc2ncnc(N)c2[N+](=O)[O-])cc1OC | i
COc1ccccc1/C=C1\N=C(c2cccc(I)c2)OC1=O | i
Cc1nc(C(=O)N2CCC(CCC(=O)N3CCC(Cc4ccccc4)CC3)CC2)cs1 | i
CCC(C(=O)Nc1cc2c(C)cc(=O)oc2cc1C)n1cccn1 (stereo not drawn) | i
COc1ccc(Cc2nc3cc(C)c(C)cc3n(C)c2=O)cc1Br | i
Cc1ccc2nc(N=C(N)NC(=O)Cc3ccc(Cl)cc3)nc(C)c2c1 | 30.0%*
CN(C)c1ccc(C(C2=C(O)CC(C)(C)CC2=O)C2C(=O)CC(C)(C)CC2=O)cc1 (stereo not drawn) | i
COc1ccc(C=NS(=O)(=O)c2ccccc2)c(OC)c1 | i
Cc1ccc(SC2=C(N3CCOCC3)C(=O)N(c3cc(C)cc(C)c3)C2=O)cc1 | 43.0%*
CC(=O)Nc1ccc(S(N)(=O)=O)cc1 | i
COC(=O)C1=C(N)OC2=C(C(=O)CC(c3ccccc3)C2)C1c1cc(OC)c(OC)c(OC)c1 (stereo not drawn) | i
CCCCNC(=O)c1cn(CC)c2ccc(S(=O)(=O)N3CCC(C)CC3)cc2c1=O | i
COC(=O)c1ccc(C(=O)Nc2nc3ccc4nc(C)sc4c3s2)cc1 | 30.0%*
CC1=NN(c2cccc(Br)c2)C(=O)/C1=C/c1ccc(-c2ccc3c(c2)C(=O)OC3)o1 | i
Cc1ccc(Cl)cc1NS(=O)(=O)c1cccc2nonc12 | i
CCN(Cc1cnn(C)c1)C(=O)c1cc(COc2cc(C)c(Cl)c(C)c2)on1 | i
O=C(COc1cccc(Cl)c1)Nc1ncn[nH]1 | i
SMILES | ST2 IL33 inh
COc1cccc(C(=O)Nc2ccc(C)c(OCc3cc(=O)n4cccc(C)c4n3)c2)c1 | 31.0%*
O=C(Nc1ccc(I)cc1Cl)c1ccc(-c2ccccc2[N+](=O)[O-])o1 | i
CCOc1ccc(NC(=O)c2ccccc2OCC)c([N+](=O)[O-])c1 | 42.0%*
c1cncc(CN(Cc2ccc3nsnc3c2)CC2CCCN(C3CCCCC3)C2)c1 (stereo not drawn) | i
CC(Sc1ccc(Cl)cc1)C(=O)Nc1ccc2c(c1)OCCO2 (stereo not drawn) | i
Cc1csc(NC(=O)CN2C(=O)CCc3cc(S(=O)(=O)N4CCCC4)ccc32)n1 | i
CC(=O)Nc1ccc(NC(=O)CC(c2ccccc2)c2ccccc2)cc1 | i
O=C(O)C1=CC(=C(c2ccc(O)c(C(=O)O)c2)c2ccc(O)c(C(=O)O)c2)C=CC1=O | 89.0%*
NS(=O)(=O)c1ccc(NC(NC(=O)c2ccc([N+](=O)[O-])cc2)C(Cl)(Cl)Cl)cc1 (stereo not drawn) | i
CC(C)(C)C1CCC2(CC1)SCC(=O)N2c1ccc(Cl)cc1 (stereo not drawn) | 36.0%*
COC(=O)c1ccc(NS(=O)(=O)c2ccc3c(c2)c(=O)n(C)c(=O)n3C)cc1 | i
O=S(=O)(c1ccccc1)c1cccc(S(=O)(=O)N2CCOCC2)c1 | i
N#Cc1cc([N+](=O)[O-])cnc1Sc1ccccc1 | 32.0%*
CN(C)c1ccc(-c2nc3n(c(=O)c2C#N)CCS3)cc1 | i
COc1ccccc1N1CCN([C@@H]2[C@H](O)[C@H](CO)O[C@@H]2CNS(=O)(=O)c2cccs2)CC1 | i
COc1cccc(CN=c2c([N+](=O)[O-])nn(-c3ccccc3)n2O)c1 | i
CCc1ccc(O)c(N=Cc2cc(C(=O)O)ccc2O)c1 | i
Cc1ccc(OCC(O)CNC(C)(C)C)cc1C (stereo not drawn) | i
Cc1ccc(NS(=O)(=O)c2ccc(Br)cc2)cc1Cl | i
Cc1cccc2oc(-c3cccc(N=Cc4cc(C(=O)O)ccc4O)c3)nc12 | i
Cc1ccc(C)c(NC(=O)CCn2cc(-c3sccc3C)nn2)c1 | i
Cn1c(=O)c2c(nc(Oc3ccc(Cl)cc3)n2Cc2cccc(F)c2)n(C)c1=O | i
CCCC(=O)n1c(=O)oc2cc(Cl)ccc21 | i
Cc1ccc(OCCN2CCOCC2)c(Br)c1 | i
COc1cc2c(cc1OC)C(C(=O)NCCN(C)C)C(c1ccccc1F)N(C)C2=O (stereo not drawn) | 32.0%*
SMILES | ST2 IL33 inh
COc1cccc(NC2=C(N3CCOCC3)C(=O)c3ccccc3C2=O)c1 | 71.0%*
NS(=O)(=O)c1ccc(NC(=O)C2CCN(C(=O)Cc3ccccc3)CC2)cc1 | i
CCCN1CCC(Cc2noc(-c3ncccc3C)n2)CC1 | i
Cc1cc(CNC(=O)c2cnn(-c3nccc(-c4cc(C)sc4C)n3)c2C)on1 | 30.0%*
CC1=C(C(=O)Nc2ccc(Cl)cc2)C(c2ccc([N+](=O)[O-])cc2)n2ncnc2N1 (stereo not drawn) | i
NC1=C(N2CCCCC2)C(=O)c2ccccc2C1=O | 71.0%*
CC(C)Cc1nc(-c2ccc(C#CC(C)(C)O)o2)n(-c2ccccn2)n1 | i
